# Data reported in the antibiotic and cytotoxicity screens of Wong et al. (2023).
# About 3,300 (8.5%) of roughly 39,000 compounds were called active. The list comes from a sample in which actives are over-represented; it also holds similar structures and randomly drawn compounds.
# Test system: HepG2
# Test: cytotoxicity call (relative viability < 0.9)
# Settings: 10 µM
row,SMILES,cytotoxicity call
1,COc1ccc(S(=O)(=O)Nc2ccc3c(c2)C(=O)N([C@@H](C)CO)C[C@@H](C)[C@H](CN(C)C(=O)Nc2c(C)noc2C)OCCCC[C@H](C)O3)cc1,inactive
2,C[C@H](CO)N1C[C@H](C)[C@@H](CN(C)C(=O)Nc2ccc(C(F)(F)F)cc2)Oc2ccc(NC(=O)Cc3cn(C)c4ccccc34)cc2C1=O,inactive
3,Cc1noc(C)c1S(=O)(=O)N(C)C[C@@H]1OCCCC[C@@H](C)Oc2ccc(NC(=O)Nc3ccc(C(F)(F)F)cc3)cc2C(=O)N([C@H](C)CO)C[C@@H]1C,inactive
4,C[C@@H]1CCCCO[C@H](CN(C)Cc2ccc(C(=O)Nc3ccccc3N)cc2)[C@@H](C)CN([C@H](C)CO)C(=O)c2cc(NS(=O)(=O)c3cccs3)ccc2O1,inactive
5,CC(C)NC(=O)N[C@@H]1C=C[C@@H](CC(=O)O)O[C@H]1CO,inactive
6,C[C@@H]1CCCCO[C@H](CN(C)Cc2ccc(Cl)c(Cl)c2)[C@H](C)CN([C@@H](C)CO)C(=O)c2cc(NC(=O)c3ccccc3)ccc2O1,inactive
7,C[C@@H]1CN([C@@H](C)CO)C(=O)c2cccc(NC(=O)Nc3ccc4c(c3)OCO4)c2O[C@H]1CN(C)Cc1ccc(Oc2ccccc2)cc1,inactive
8,C[C@@H]1CCCCO[C@@H](CN(C)Cc2ccccc2)[C@@H](C)CN([C@@H](C)CO)C(=O)c2cc(NS(=O)(=O)c3ccc(Cl)cc3)ccc2O1,inactive
9,COc1ccc(NC(=O)Nc2ccc3c(c2)C(=O)N([C@@H](C)CO)C[C@@H](C)[C@@H](CN(C)C(=O)C2CCCCC2)OCCCC[C@@H](C)O3)cc1,inactive
10,CCCCC1C(=O)N(c2ccccc2)N(c2ccc(O)cc2)C1=O (centres undefined),active
11,Cc1ccccc1NC(=O)CC(C)C,inactive
12,C[C@@H]1CN([C@@H](C)CO)C(=O)c2cccc(NC(=O)Nc3ccc(C(F)(F)F)cc3)c2O[C@@H]1CN(C)Cc1ccc(C(=O)Nc2ccccc2N)cc1,active
13,C[C@H](CO)N1C[C@H](C)[C@@H](CN(C)Cc2ccc(Cl)c(Cl)c2)Oc2c(NC(=O)Nc3ccccc3)cccc2C1=O,inactive
14,CC(C)NC(=O)Nc1ccc2c(c1)CC(=O)N([C@@H](C)CO)C[C@H](C)[C@@H](CN(C)S(=O)(=O)c1ccccc1)O2,inactive
15,C[C@@H]1CN([C@@H](C)CO)C(=O)Cc2cc(NC(=O)CCC(F)(F)F)ccc2O[C@@H]1CN(C)S(=O)(=O)c1ccccc1,active
16,COc1ccc(C#Cc2ccc3c(c2)O[C@@H](CN(C)C(=O)CN2CCOCC2)[C@H](C)CN([C@H](C)CO)S3(=O)=O)cc1,inactive
17,CN(C)CC/C=C1/c2ccccc2Sc2ccc(Cl)cc21,active
18,C[C@H](CO)N1C[C@H](C)[C@H](CN(C)Cc2ccc3c(c2)OCO3)Oc2ccc(NS(=O)(=O)c3cn(C)cn3)cc2CC1=O,inactive
19,C[C@@H]1CN([C@@H](C)CO)C(=O)CCCn2nncc2CO[C@H]1CN(C)C(=O)Nc1ccc(C(C)(C)C)cc1,inactive
20,C=C/C=C/C[C@@H](C)[C@@H](O)[C@H]1C(=O)N[C@@H](CC)C(=O)N(C)CC(=O)N(C)[C@@H](CC(C)C)C(=O)N[C@@H](C(C)C)C(=O)N(C)[C@@H](CC(C)C)C(=O)N[C@@H](C)C(=O)N[C@H](C)C(=O)N(C)[C@@H](CC(C)C)C(=O)N(C)[C@@H](CC(C)C)C(=O)N(C)[C@@H](C(C)C)C(=O)N1C,inactive
21,C[C@H](CO)N1C[C@H](C)[C@H](CN(C)S(=O)(=O)c2cccs2)Oc2ncc(-c3ccc(F)cc3)cc2C1=O,inactive
22,C[C@H]1CCCCO[C@@H](CN(C)Cc2ccc(Cl)c(Cl)c2)[C@@H](C)CN([C@@H](C)CO)C(=O)c2cc(NC(=O)Nc3ccc(C(F)(F)F)cc3)ccc2O1,inactive
23,C[C@@H]1CCCCO[C@H](CN(C)Cc2ccncc2)[C@@H](C)CN([C@@H](C)CO)C(=O)c2cc(NC(=O)CCC(F)(F)F)ccc2O1,inactive

row,SMILES,cytotoxicity call
1,C[C@@H]1CN([C@@H](C)CO)C(=O)Cc2cc(NS(=O)(=O)c3cn(C)cn3)ccc2O[C@@H]1CN(C)S(=O)(=O)c1ccc(Cl)cc1,inactive
2,O=C(Nc1ccc(Cl)cc1)Nc1ccc(Cl)c(Cl)c1,active
3,Cc1ccc(S(=O)(=O)N(C)C[C@@H]2OCCCC[C@@H](C)Oc3ccc(NC(=O)c4ccccc4)cc3C(=O)N([C@@H](C)CO)C[C@H]2C)cc1,inactive
4,COc1ccc(CN(C)C[C@H]2Oc3ccc(NC(=O)Cn4cnnn4)cc3CC(=O)N([C@H](C)CO)C[C@@H]2C)cc1,inactive
5,C[C@@H]1CCCCO[C@@H](CN(C)Cc2ccccc2)[C@H](C)CN([C@@H](C)CO)C(=O)c2cc(NS(=O)(=O)c3ccc(Cl)cc3)ccc2O1,inactive
6,C[C@@H]1CN([C@H](C)CO)C(=O)c2cc(NC(=O)NC3CCCCC3)ccc2O[C@@H](C)CCCCO[C@H]1CN(C)S(=O)(=O)c1ccc(Cl)cc1,active
7,C[C@H]1CN([C@@H](C)CO)C(=O)Cc2cc(NC(=O)Nc3cccc4ccccc34)ccc2O[C@H]1CN(C)S(=O)(=O)c1cccs1,inactive
8,C[C@H]1CN([C@@H](C)CO)C(=O)c2cccc(NS(=O)(=O)c3ccc(Cl)cc3)c2O[C@@H]1CN(C)C(=O)Nc1ccc(C(F)(F)F)cc1,inactive
9,C[C@H]1CN([C@@H](C)CO)C(=O)c2cccc(NC(=O)c3ccc(-c4nccs4)cc3)c2O[C@H]1CN(C)S(C)(=O)=O,inactive
10,C[C@H](CO)N1C[C@H](C)[C@H](CN(C)Cc2ccc(Cl)c(Cl)c2)Oc2ccc(NC(=O)NC3CCCCC3)cc2CC1=O,inactive
11,COc1ccc(CNC(=O)C[C@@H]2CC[C@H]3[C@@H](COC[C@H](O)CN3S(=O)(=O)c3ccc(OC)cc3)O2)cc1,inactive
12,COc1cccc(NC(=O)N[C@H]2C=C[C@H](CC(=O)N3CCN(C)CC3)O[C@@H]2CO)c1,inactive
13,CC(C)NC(=O)Nc1ccc2c(c1)CC(=O)N([C@@H](C)CO)C[C@H](C)[C@@H](CN(C)Cc1ccc(-c3ccccc3)cc1)O2,active
14,O=C(C[C@H]1CC[C@@H]2[C@H](COC[C@@H](O)CN2Cc2cccc(C(F)(F)F)c2)O1)NCCc1ccncc1,active
15,COc1ccc(S(=O)(=O)N(C)C[C@H]2Oc3ccc(NS(=O)(=O)c4ccc(F)cc4)cc3CC(=O)N([C@@H](C)CO)C[C@H]2C)cc1,inactive
16,C[C@H]1CN([C@@H](C)CO)C(=O)Cc2cc(NC(=O)Nc3cccc4ccccc34)ccc2O[C@@H]1CN(C)Cc1ccccc1,inactive
17,C[C@@H]1CN([C@@H](C)CO)C(=O)Cc2cc(NC(=O)CCCCCC(=O)Nc3ccccc3N)ccc2O[C@@H]1CN(C)C(=O)Nc1ccc(F)cc1,inactive
18,C[C@@H]1CN([C@@H](C)CO)C(=O)c2cc(C3=CCCC3)cnc2O[C@H]1CN(C)C(=O)Nc1ccc(C(F)(F)F)cc1,inactive
19,C[C@@H]1CN([C@H](C)CO)C(=O)c2cccc(NC(=O)NC3CCCCC3)c2O[C@@H]1CN(C)Cc1ccc(Cl)c(Cl)c1,inactive
20,COc1ccc(NC(=O)N(C)C[C@@H]2OCc3ccccc3-c3c(n(C)c4ccccc34)C(=O)N([C@H](C)CO)C[C@@H]2C)c(OC)c1,inactive
21,Nc1cc([N+](=O)[O-])ccc1C(=O)O,inactive
22,C[C@@H]1CCCCO[C@@H](CN(C)Cc2ccccc2)[C@H](C)CN([C@@H](C)CO)C(=O)c2cc(NS(=O)(=O)c3cccs3)ccc2O1,inactive
23,C[C@H]1CN([C@@H](C)CO)S(=O)(=O)c2ccc(C#CC3(O)CCCC3)cc2O[C@H]1CN(C)C(=O)Nc1cccc(F)c1,inactive

row,SMILES,cytotoxicity call
1,NCc1cccc2nsnc12,inactive
2,COc1ccc([Si](C)(C)[C@@H]2[C@@H](CCn3cc([C@H](O)c4ccccc4)nn3)O[C@]3(C(=O)N(Cc4cccc(N5C(=O)c6cccc7cccc5c67)c4)c4ccccc43)[C@H]2C)cc1,inactive
3,O=C(O)CC[C@H]1CCC(=O)N1,inactive
4,CCN(CC)CCOC(=O)C(c1ccccc1)C1CCCCC1.Cl (centres undefined),active
5,COc1ccc(S(=O)(=O)Nc2ccc3c(c2)C(=O)N([C@H](C)CO)C[C@@H](C)[C@@H](CN(C)Cc2ccc(C(F)(F)F)cc2)OCCCC[C@H](C)O3)cc1,inactive
6,CC(C)CN(C(=O)COC(=O)c1c2c(nc3ccccc13)CCC2)c1c(N)n(Cc2ccccc2)c(=O)[nH]c1=O,inactive
7,C[C@H](CO)N1C[C@H](C)[C@@H](CN(C)C(=O)Nc2ccc(C(F)(F)F)cc2)OCCCC[C@H](C)Oc2ccc(NS(C)(=O)=O)cc2C1=O,inactive
8,C[C@H](CO)N1C[C@H](C)[C@H](CN(C)S(=O)(=O)c2ccc(F)cc2)Oc2ccc(NC(=O)C3CC3)cc2CC1=O,inactive
9,C[C@H](CO)N1C[C@H](C)[C@@H](CN(C)CC2CCCCC2)Oc2ccc(NC(=O)Cc3cn(C)c4ccccc34)cc2CC1=O,inactive
10,C[C@@H]1CN([C@@H](C)CO)C(=O)c2cc(Br)cnc2O[C@H]1CN(C)Cc1ccccc1C(=O)O,inactive
11,COc1ccc(S(=O)(=O)Nc2ccc3c(c2)C(=O)N([C@H](C)CO)C[C@@H](C)[C@@H](CN(C)Cc2ccc(C(F)(F)F)cc2)OCCCC[C@@H](C)O3)cc1,active
12,C[C@H](CO)N1C[C@H](C)[C@H](CN(C)Cc2ccc(C(F)(F)F)cc2)OCCCC[C@H](C)Oc2ccc(NC(=O)Nc3ccc(C(F)(F)F)cc3)cc2C1=O,active
13,C[C@H](CO)N1C[C@H](C)[C@H](CN(C)S(=O)(=O)c2cn(C)cn2)OCCCC[C@H](C)Oc2ccc(NS(=O)(=O)c3ccccc3)cc2C1=O,inactive
14,C[C@@H]1CN([C@H](C)CO)C(=O)Cc2cc(NC(=O)c3ccncc3)ccc2O[C@@H]1CN(C)Cc1ccc2c(c1)OCO2,inactive
15,Cc1ccc2nc(-c3ccncc3)cc(-c3ccccc3)c2c1,inactive
16,COc1ccc([Si](C)(C)[C@H]2[C@H](CCn3cc(CCO)nn3)O[C@@]3(C(=O)N(Cc4cccc(N5C(=O)c6cccc7cccc5c67)c4)c4ccccc43)[C@@H]2C)cc1,inactive
17,C[C@@H]1CCCCO[C@H](CN(C)CC2CC2)[C@H](C)CN([C@@H](C)CO)C(=O)c2cc(NC(=O)Cc3ccccc3)ccc2O1,inactive
18,C[C@H](CO)N1C[C@H](C)[C@H](CN(C)C(=O)Nc2ccc(F)cc2)Oc2ccc(NS(=O)(=O)c3cn(C)cn3)cc2C1=O,inactive
19,COc1cccc(NC(=O)N(C)C[C@H]2Oc3ncc(C#Cc4cccnc4)cc3C(=O)N([C@H](C)CO)C[C@H]2C)c1,inactive
20,C[C@@H]1CN([C@@H](C)CO)C(=O)Cc2cc(NC(=O)CCCCCC(=O)Nc3ccccc3N)ccc2O[C@@H]1CN(C)Cc1ccccc1,inactive
21,C[C@@H]1CCCCO[C@H](CN(C)C(=O)C2CCCCC2)[C@H](C)CN([C@@H](C)CO)C(=O)c2cc(NC(=O)NC3CCCCC3)ccc2O1,active
22,C[C@H](CO)N1C[C@H](C)[C@@H](CN(C)C(=O)Nc2cccc(C(F)(F)F)c2)OCc2ccccc2-c2c(n(C)c3ccccc23)C1=O,inactive
23,COc1ccc(S(=O)(=O)Nc2ccc3c(c2)C(=O)N([C@H](C)CO)C[C@H](C)[C@@H](CN(C)Cc2ccc(C(F)(F)F)cc2)OCCCC[C@@H](C)O3)cc1,inactive
